# Assay results taken from PubChem BioAssay (NCATS).
# Results filed as inconclusive are left out. Activity calls are given as the source filed them. Calls come from the whole dose curve; as a rule, active = well fitted inhibition curve with a large enough effect; inconclusive = small, poorly fitted or top-dose-only effect; inactive = flat fitted curve, though single readings scatter.
# Target: Phospholipid hydroperoxide glutathione peroxidase GPX4 (Homo sapiens) (UniProt P36969)
# Assay: Primary qHTS Assay for Inhibitors of Recombinant Selenoprotein Glutathione Peroxidase 4 (GPX4) (AID 1845192); note: nearly all actives have a fitted effect of over 65% in size; for activity change, negative = inhibition: % is set by controls: 0 for no effect and ±100 for the full control effect
# Conditions: recombinant GPX4, GR-coupled NADPH fluorescence, 15 min; series mostly up to 50 µM; activity change, negative = inhibition: at the top concentration
# In short: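 GR-coupled assay: recombinant GPX4 preincubated 30 min with compound at room temperature; final 200 nM GPX4, 1 mM GSH, 0.5 mM cumene hydroperoxide, 0.5 mM NADPH, 100 nM GR, 0.01% BSA, pH 7.5 Tris. NADPH fluorescence (340/450 nm) read at 0 and 15 min.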
# Potency is the fitted concentration of half-maximal effect.
# Chain of Phospholipid hydroperoxide glutathione peroxidase GPX4 (Homo sapiens) (P36969 whole entry, looked up): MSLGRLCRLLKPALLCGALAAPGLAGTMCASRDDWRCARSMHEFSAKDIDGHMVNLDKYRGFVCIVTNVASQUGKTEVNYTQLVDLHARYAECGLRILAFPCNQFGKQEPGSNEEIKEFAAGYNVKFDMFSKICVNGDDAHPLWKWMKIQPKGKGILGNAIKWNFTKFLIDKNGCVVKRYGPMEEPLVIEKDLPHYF
SMILES,Potency,"activity change, negative = inhibition"
O=C(O)c1cc(=O)c2c3nc4ccccc4oc-3cc(=O)c2[nH]1,7.94 µM (active),
Cc1nnc(C(C)C)n1C1CC2CCC(C1)N2CCC(NC(=O)C1CCC(F)(F)CC1)c1ccccc1 (configuration not stated),,-8.09% (inactive)
CC(C)(C)NCC(O)COc1cccc2c1CCCC2=O (configuration not stated),,-1.02% (inactive)
COC1C=C([C@@H]2CC=C3[C@@]4(C)C(CC[C@]32C)[C@@]2(C)C=CC(=O)C(C)(C)C2C[C@H]4OC(C)=O)C(=O)O1 (some centres not stated),,-10.8% [at 27.8 µM] (inactive)
CC[C@@]1(O)C(=O)OCc2c1cc1n(c2=O)Cc2cc3c([N+](=O)[O-])cccc3nc2-1,35.5 µM (active),
CC(NCc1ccc(OCc2cccc(F)c2)cc1)C(N)=O (configuration not stated),,14.9% (inactive)
CCC[C@@H]1C[C@@H](C(=O)N[C@H](C(C)Cl)[C@H]2O[C@H](SC)[C@H](O)[C@@H](O)[C@H]2O)N(C)C1 (some centres not stated),,3.68% (inactive)
Cn1c(=O)cc(N2CCCC(N)C2)n(Cc2ccccc2C#N)c1=O (configuration not stated),,9.3% (inactive)
COC(=O)[C@@H]1C2CC3c4[nH]c5ccccc5c4CCN3CC2CC[C@@H]1O (some centres not stated),,3.47% (inactive)
Nc1nc(CC(=O)Nc2ccc(CCNCC(O)c3ccccc3)cc2)cs1 (configuration not stated),,-3.9% (inactive)
CC1C/C=C/C=C\CCCCC(O)C/C=C/C(=O)O1 (configuration not stated),,-13.9% (inactive)
C=C1C[C@@]23CC[C@@H]4[C@](C)(C(=O)O)CCC[C@@]4(C)C2=CC[C@H]1C3,,-1.67% (inactive)
C#Cc1cnc2[nH]c(=O)n(C(CC)CC)c2n1,18 µM (active),
CCOc1c2c(c(OCC)c3ccccc13)C(=O)N(c1ccc(CC(=O)NS(=O)(=O)c3ccccc3)cc1)C2,,16.7% (inactive)
C[C@]12CCC(=O)C=C1CC[C@@H]1[C@@H]2[C@@H](O)C[C@@]2(C)[C@H]1CC[C@]2(O)C(=O)COP(=O)(O)O,6.31 µM (active),
c1ccc(Nc2nc3c(s2)CCCc2[nH]ncc2-3)nc1,,-17.9% (inactive)
C[C@@H]1C/C=C/C=C\C=C\C=C\[C@H](O[C@@H]2O[C@H](C)[C@@H](O)[C@H](N)[C@@H]2O)C[C@@H]2O[C@](O)(C[C@@H](O)C[C@H]3O[C@@H]3/C=C/C(=O)O1)C[C@H](O)[C@H]2C(=O)O,,0.598% [at 15.3 µM] (inactive)
CC(=O)Oc1cc2c(s1)CCN([C@H](C(=O)C1CC1)c1ccccc1F)C2,,-7.26% (inactive)
C/C=C(/C)C(=O)O[C@H]1C=C(C)C[C@H](OC(=O)c2ccc(O)cc2)C2[C@](O)(C(C)C)CC[C@@]21C (some centres not stated),,-22% [at 15.3 µM] (inactive)
CCC[C@@H]1C[C@@H](C(=O)N[C@@H]([C@H]2O[C@H](SC)[C@H](O)[C@@H](O)[C@@H]2O)[C@@H](C)O)N(C)C1,,-3.2% (inactive)
O=C1CSC2(CCN(CCCN3c4ccccc4Sc4ccc(Cl)cc43)CC2)N1,,-3.83% (inactive)
CC[C@@H](c1ccc(F)c(F)c1)n1c(C(=O)OC)c(-c2ccno2)[nH]c1=S,,-25.7% (inactive)

# Target: Luciferin 4-monooxygenase (Photinus pyralis) (UniProt P08659)
# Assay: Primary firefly luciferase (FLuc) qHTS assay for identification of artifact compounds. (AID 1845220); note: nearly all actives have a fitted effect of over 60% in size;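 for activity change, negative = inhibition: plate controls were DMSO vehicle for no effect and no enzyme for full effect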
# Conditions: purified firefly luciferase, luminescence, 5 min; series mostly up to 54.1 µM; activity change, negative = inhibition: at the top concentration
# In short: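 Enzymatic FLuc inhibition assay: compounds pre-exposed to luciferin/ATP (10 uM each) for 15 min, then purified P. pyralis enzyme at 10 nM added. Read-out: luminescence at 5 min.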
SMILES,"activity change, negative = inhibition",outcome,Potency
COc1cccc(-n2nc(C(=O)O)cc2-c2ccc(C3CCCCC3)c(Cl)c2)c1,3.92% (inactive),,
Cc1nnc(C(C)C)n1C1CC2CCC(C1)N2CCC(NC(=O)C1CCC(F)(F)CC1)c1ccccc1 (configuration not stated),2.67% (inactive),,
CC(C)(C)NCC(O)COc1cccc2c1CCCC2=O (configuration not stated),,inactive,
COC1C=C([C@@H]2CC=C3[C@@]4(C)C(CC[C@]32C)[C@@]2(C)C=CC(=O)C(C)(C)C2C[C@H]4OC(C)=O)C(=O)O1 (some centres not stated),-1.85% [at 25.7 µM] (inactive),,
CC(NCc1ccc(OCc2cccc(F)c2)cc1)C(N)=O (configuration not stated),-12% (inactive),,
CCC[C@@H]1C[C@@H](C(=O)N[C@H](C(C)Cl)[C@H]2O[C@H](SC)[C@H](O)[C@@H](O)[C@H]2O)N(C)C1 (some centres not stated),,inactive,
Cn1c(=O)cc(N2CCCC(N)C2)n(Cc2ccccc2C#N)c1=O (configuration not stated),1.89% (inactive),,
COC(=O)[C@@H]1C2CC3c4[nH]c5ccccc5c4CCN3CC2CC[C@@H]1O (some centres not stated),0.619% (inactive),,
Nc1nc(CC(=O)Nc2ccc(CCNCC(O)c3ccccc3)cc2)cs1 (configuration not stated),,inactive,
CC1C/C=C/C=C\CCCCC(O)C/C=C/C(=O)O1 (configuration not stated),-0.976% (inactive),,
C=C1C[C@@]23CC[C@@H]4[C@](C)(C(=O)O)CCC[C@@]4(C)C2=CC[C@H]1C3,,inactive,
C#Cc1cnc2[nH]c(=O)n(C(CC)CC)c2n1,,inactive,
c1ccc(Nc2nc3c(s2)CCCc2[nH]ncc2-3)nc1,,,8.49 µM (active)
C[C@@H]1C/C=C/C=C\C=C\C=C\[C@H](O[C@@H]2O[C@H](C)[C@@H](O)[C@H](N)[C@@H]2O)C[C@@H]2O[C@](O)(C[C@@H](O)C[C@H]3O[C@@H]3/C=C/C(=O)O1)C[C@H](O)[C@H]2C(=O)O,,inactive [at 25.7 µM],
O=C(O)c1cnn(-c2nc3cc(OC(F)(F)F)c(Cl)cc3[nH]2)c1,,,3.01 µM (active)
CC(=O)Oc1cc2c(s1)CCN([C@H](C(=O)C1CC1)c1ccccc1F)C2,,inactive,
C/C=C(/C)C(=O)O[C@H]1C=C(C)C[C@H](OC(=O)c2ccc(O)cc2)C2[C@](O)(C(C)C)CC[C@@]21C (some centres not stated),,inactive [at 25.7 µM],
CCC[C@@H]1C[C@@H](C(=O)N[C@@H]([C@H]2O[C@H](SC)[C@H](O)[C@@H](O)[C@@H]2O)[C@@H](C)O)N(C)C1,2.18% (inactive),,
O=C(O)C[C@@H](NC(=O)c1cc(-c2ccc(-c3ccncc3)cc2)cs1)c1ccccc1,,,6.75 µM (active)
CC[C@@H](c1ccc(F)c(F)c1)n1c(C(=O)OC)c(-c2ccno2)[nH]c1=S,0.101% (inactive),,
